These results are taken from PubChem BioAssay (NCATS).

Inconclusive results are not listed. A call without a number means that no potency is given here. Activity calls are given as the source filed them. Calls come from the whole dose curve; as a rule, active = well fitted curve in the direction sought with a large enough effect; inconclusive = small, poorly fitted or top-dose-only effect, or another doubt; inactive = no such curve, though single readings can be large; an effect the other way counts as inactive or inconclusive.

The first assay is described as follows: Validation screen for small molecules that induce DNA re-replication in MCF 10A normal breast cells (AID 463097). Note: nearly all actives have a fitted effect of over 60% in size. Conditions: MCF 10A cells, DNA re-replication phenotype imaging; series mostly up to 46.1 µM. The method in brief: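 Read-out is Hoechst total nuclear intensity by fluorescence scanning imager, flagging increased high-DNA-content nuclei. Compounds were incubated with MCF 10A cells for 48 hr (37 C, 5% CO2) before 40 min staining.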
With `CC(=O)O[C@H]1C[C@@H]2CCC3C(CC[C@@]4(C)[C@H]3C[C@H]([N+]3(C)CCCCC3)[C@@H]4OC(C)=O)[C@@]2(C)C[C@@H]1[N+]1(C)CCCCC1` (some centres not stated), the call was inactive.

As to `N=C(N)SCCc1cccc(CCSC(=N)N)c1`, the call was inactive. For `Nc1nc(SCc2ccc([N+](=O)[O-])cc2)c2ncn([C@@H]3O[C@H](CO)[C@H](O)[C@H]3O)c2n1`, the result was inactive.

A further assay in a line: Quantitative high throughput screen for delayed death inhibitors of the malarial parasite plastid, 96 hour incubation (AID 488745). Note: nearly all actives have a fitted effect of over 70% in size. Note: potency is the fitted concentration of half-maximal effect. Particulars: Plasmodium falciparum growth; series mostly up to 28.7 µM. The method in brief: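 Infected erythrocytes were added to compound in Albumax-supplemented RPMI 1640 at 0.1% parasitemia and 2% hematocrit (final), incubated 96 h at 37 C under 5% CO2, then luciferase reagent was added and luminescence measured.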
As to `CNC(=O)[C@H]1O[C@@H](n2cnc3c(NCc4cccc(I)c4)ncnc32)[C@H](O)[C@H]1O`, the Potency result was “inactive”. `CC(N)=NCCCC(N)C(=O)O` (configuration not stated): the Potency entry was “inactive”. In the case of `Cc1cn([C@H]2C[C@@H](N=[N+]=[N-])[C@@H](CO)O2)c(=O)[nH]c1=O`, the Potency entry is “inactive”. For `N.N.N.N.N.N.N.N.N.N.N.N.N.N.O.O.[Cl-].[Cl-].[Cl-].[Cl-].[Cl-].[Cl-].[Ru].[Ru].[Ru]`, the Potency result is “inactive”.

Turning to `CN=C(N)NCCCC(N)C(=O)O` (configuration not stated), the Potency result is “inactive”. For `COc1c2c(nc3ccccc13)OC(C(C)(O)CO)C2` (configuration not stated), the Potency entry is “inactive”.

On to `CN1C2CC(OC(=O)C(CO)c3ccccc3)CC1C1OC12` (configuration not stated), for which the Potency result was “inactive”.

Regarding `CC(C)C1NC(=O)[C@H](CCCCN)NC(=O)[C@@H](Cc2c[nH]c3ccccc23)NC(=O)[C@H](Cc2ccc(O)cc2)NC(=O)[C@H](C)N(C)C(=O)[C@H](Cc2ccccc2)NC1=O` (some centres not stated), the Potency entry was “inactive”. Regarding `NCCC(=O)NCCc1cnc[nH]1`, the Potency result was “inactive”. On to `O=C(Cc1ccc(Cl)c(Cl)c1)OCCN1CCCC1`, for which the Potency result is “inactive”. On the same count and under the same terms, to `Cc1ccccc1N1CCN(S(=O)(=O)C[C@]23CCC(CC2NC(=O)[C@@H](N)CCS(C)(=O)=O)C3(C)C)CC1` (some centres not stated) belongs “inactive”; to `NC(=O)C1=CN(C2OC(COP(=O)(O)OP(=O)(O)OC[C@H]3O[C@@H](n4cnc5c(N)ncnc54)[C@H](OP(=O)(O)O)[C@H]3O)C(O)C2O)C=CC1` (some centres not stated), “inactive”. In the case of `CC(=O)[C@@]1(O)CC[C@H]2C3CCC4=CC(=O)CC[C@]4(C)C3CC[C@@]21C` (some centres not stated), the Potency entry was “inactive”.

On to `OC[C@H]1O[C@@H](n2cnc3c(NCCc4ccccc4)ncnc32)[C@H](O)[C@H]1O`, for which the Potency entry is “inactive”. `CCCCCCCCCCCCCCC/C=C/[C@@H](O)[C@H](NC(=O)CCCCCCCCCCCCC)OC` (tested in a mixture with another compound): the Potency entry was “inactive”. Turning to `NCCNC(=O)c1ccc(Cl)cc1`, the Potency result was “inactive”. Still for that read-out and setting: the result for `NC(=NCCC[C@H](N)C(=O)O)NO` reads “inactive”. As for `N[C@H](Cc1ccc(O)c(O)c1)C(=O)O`, the Potency entry is “inactive”. Turning to `Nc1nc(Nc2ccccc2)nc2c1ncn2[C@@H]1O[C@H](CO)[C@H](O)[C@H]1O`, the Potency entry was “inactive”. Turning to `NC(=S)c1ccc[n+]([C@@H]2O[C@@H](COP(=O)([O-])OP(=O)(O)OC[C@H]3O[C@@H](n4cnc5c(N)ncnc54)[C@H](OP(=O)(O)O)[C@H]3O)C(O)C2O)c1` (some centres not stated), the Potency result is “inactive”. Turning to `O=C(O)CC[C@H](NC(=O)c1ccccc1C(=O)O)C(=O)O`, the Potency result was “inactive”. Still for that read-out and setting: the result for `NCC1OC(O[C@@H]2[C@H](O)[C@@H](OC3C(O)C(N)CC(N)C3OC3OC(CO)C(O)C(O)C3N)O[C@@H]2CO)C(N)C(O)C1O` (some centres not stated) reads “inactive”. For `COc1cc(=O)n(C)c2c(OCC(O)C(C)(C)O)cccc12` (configuration not stated), the Potency entry is “inactive”. Same read-out and setting: the result for `C[C@]12CCC(=O)C=C1CC[C@@H]1C2[C@@H](O)C[C@@]2(C)[C@H]1CC[C@]2(O)C(=O)CO` (some centres not stated) reads “inactive”; that for `N=C(N)SCCc1cccc(CCSC(=N)N)c1`, 13.1 µM (active); that for `Nc1nc(SCc2ccc([N+](=O)[O-])cc2)c2ncn([C@@H]3O[C@H](CO)[C@H](O)[C@H]3O)c2n1`, “inactive”.

The next assay in a line: Quantitative high throughput screen for delayed death inhibitors of the malarial parasite plastid, 48 hour incubation (AID 488752). Note: nearly all actives have a fitted effect of over 65% in size. Conditions: Plasmodium falciparum growth; series mostly up to 28.7 µM. Put shortly:
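Readout is firefly luciferase luminescence from a reporter integrated into the parasite genome, with lower signal taken as inhibited growth. Infected red cells (0.1% parasitemia, 2% hematocrit final) are cultured with compound for one 48 h cycle at 37 C.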
Consider `CNC(=O)[C@H]1O[C@@H](n2cnc3c(NCc4cccc(I)c4)ncnc32)[C@H](O)[C@H]1O`, for which the Potency entry was “inactive”. For `CC(N)=NCCCC(N)C(=O)O` (configuration not stated), the Potency result was “inactive”. Same read-out and setting: to `Cc1cn([C@H]2C[C@@H](N=[N+]=[N-])[C@@H](CO)O2)c(=O)[nH]c1=O` belongs “inactive”.

For `N.N.N.N.N.N.N.N.N.N.N.N.N.N.O.O.[Cl-].[Cl-].[Cl-].[Cl-].[Cl-].[Cl-].[Ru].[Ru].[Ru]`, the Potency result was “inactive”. Consider `CN=C(N)NCCCC(N)C(=O)O` (configuration not stated), for which the Potency result was “inactive”. Still for that read-out and setting: the result for `COc1c2c(nc3ccccc13)OC(C(C)(O)CO)C2` (configuration not stated) reads “inactive”; that for `CN1C2CC(OC(=O)C(CO)c3ccccc3)CC1C1OC12` (configuration not stated), “inactive”. Same read-out and setting: to `CC(C)C1NC(=O)[C@H](CCCCN)NC(=O)[C@@H](Cc2c[nH]c3ccccc23)NC(=O)[C@H](Cc2ccc(O)cc2)NC(=O)[C@H](C)N(C)C(=O)[C@H](Cc2ccccc2)NC1=O` (some centres not stated) belongs “inactive”; to `NCCC(=O)NCCc1cnc[nH]1`, “inactive”. For the compound `O=C(Cc1ccc(Cl)c(Cl)c1)OCCN1CCCC1`, the Potency result was “inactive”. `Cc1ccccc1N1CCN(S(=O)(=O)C[C@]23CCC(CC2NC(=O)[C@@H](N)CCS(C)(=O)=O)C3(C)C)CC1` (some centres not stated): the Potency result is “inactive”. Turning to `NC(=O)C1=CN(C2OC(COP(=O)(O)OP(=O)(O)OC[C@H]3O[C@@H](n4cnc5c(N)ncnc54)[C@H](OP(=O)(O)O)[C@H]3O)C(O)C2O)C=CC1` (some centres not stated), the Potency result was “inactive”.

In the case of `CC(=O)[C@@]1(O)CC[C@H]2C3CCC4=CC(=O)CC[C@]4(C)C3CC[C@@]21C` (some centres not stated), the Potency entry was “inactive”. In the case of `OC[C@H]1O[C@@H](n2cnc3c(NCCc4ccccc4)ncnc32)[C@H](O)[C@H]1O`, the Potency result was “inactive”. Same read-out and setting: to `CCCCCCCCCCCCCCC/C=C/[C@@H](O)[C@H](NC(=O)CCCCCCCCCCCCC)OC` (tested in a mixture with another compound) belongs “inactive”; to `NCCNC(=O)c1ccc(Cl)cc1`, “inactive”. With `NC(=NCCC[C@H](N)C(=O)O)NO`, the Potency result is “inactive”. For the compound `OC[C@H]1O[C@@H](n2cnc3c(Nc4ccccc4)ncnc32)[C@H](O)[C@H]1O`, the Potency result was “inactive”. The same measure, in the same setting: the result for `N[C@H](Cc1ccc(O)c(O)c1)C(=O)O` reads “inactive”; that for `Nc1nc(Nc2ccccc2)nc2c1ncn2[C@@H]1O[C@H](CO)[C@H](O)[C@H]1O`, “inactive”. On to `NC(=S)c1ccc[n+]([C@@H]2O[C@@H](COP(=O)([O-])OP(=O)(O)OC[C@H]3O[C@@H](n4cnc5c(N)ncnc54)[C@H](OP(=O)(O)O)[C@H]3O)C(O)C2O)c1` (some centres not stated), for which the Potency result is “inactive”. As to `O=C(O)CC[C@H](NC(=O)c1ccccc1C(=O)O)C(=O)O`, the Potency result is “inactive”. Take `NCC1OC(O[C@@H]2[C@H](O)[C@@H](OC3C(O)C(N)CC(N)C3OC3OC(CO)C(O)C(O)C3N)O[C@@H]2CO)C(N)C(O)C1O` (some centres not stated): the Potency result is “inactive”. Take `COc1cc(=O)n(C)c2c(OCC(O)C(C)(C)O)cccc12` (configuration not stated): the Potency result is “inactive”. As for `C[C@]12CCC(=O)C=C1CC[C@@H]1C2[C@@H](O)C[C@@]2(C)[C@H]1CC[C@]2(O)C(=O)CO` (some centres not stated), the Potency entry was “inactive”. Regarding `CN1C(=O)CCC1c1cccnc1` (configuration not stated), the Potency result was “inactive”. On to `CC(=O)O[C@H]1C[C@@H]2CCC3C(CC[C@@]4(C)[C@H]3C[C@H]([N+]3(C)CCCCC3)[C@@H]4OC(C)=O)[C@@]2(C)C[C@@H]1[N+]1(C)CCCCC1` (some centres not stated), for which the Potency entry is “inactive”. Consider `Nc1nc(SCc2ccc([N+](=O)[O-])cc2)c2ncn([C@@H]3O[C@H](CO)[C@H](O)[C@H]3O)c2n1`, for which the Potency entry was “inactive”.
